# Measurements from PubChem BioAssay.
# A number with no mark means an inactive call. The source made the active and inactive calls. Cut-off read from the data, not from the text of the source, unless noted: active = inhibition above about 28%; inactive = the rest.
# Experiments:
# [1] = StAR promoter reporter inhibitors, counter-screen for LRH-1 inverse agonist project, cell-based, luminescence, high throughput (AID 651611); conditions: StAR promoter luciferase reporter counterscreen, at 3.6 µM, hits give high values
# [2] = biological target: Nuclear receptor subfamily 5 group A member 2 (Homo sapiens) (UniProt O00482); experiment: NR5A2 activity suppression in reporter cells – cell-based, luminescence, confirmation (AID 651613; in the data active = inhibition above about 42%;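 note: HEK293T cells co-transfected with LRH-1 and StAR promoter luciferase reporter; 0% = vehicle wells and 100% = parental cells lacking receptor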); conditions: cell-based LRH-1 luciferase reporter, inverse agonism; at 3.6 µM; hits give high values
# Sequence of Nuclear receptor subfamily 5 group A member 2 (Homo sapiens) (O00482 whole entry, looked up): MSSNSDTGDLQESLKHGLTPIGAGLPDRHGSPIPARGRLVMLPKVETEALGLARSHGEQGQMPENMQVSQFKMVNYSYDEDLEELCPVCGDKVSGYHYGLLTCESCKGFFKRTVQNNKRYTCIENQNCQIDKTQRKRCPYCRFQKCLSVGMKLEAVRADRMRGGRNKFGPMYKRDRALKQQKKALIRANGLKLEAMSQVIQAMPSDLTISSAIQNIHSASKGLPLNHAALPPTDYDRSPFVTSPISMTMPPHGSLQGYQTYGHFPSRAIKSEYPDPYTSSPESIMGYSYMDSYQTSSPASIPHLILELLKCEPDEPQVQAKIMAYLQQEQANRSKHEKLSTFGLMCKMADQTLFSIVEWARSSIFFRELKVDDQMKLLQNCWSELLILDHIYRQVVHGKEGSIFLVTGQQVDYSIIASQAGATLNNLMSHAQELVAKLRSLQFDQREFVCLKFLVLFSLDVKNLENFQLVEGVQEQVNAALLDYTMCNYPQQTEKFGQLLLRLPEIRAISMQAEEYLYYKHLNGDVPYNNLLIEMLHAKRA
# [3] = biological target: Steroidogenic factor 1 (Homo sapiens) (UniProt Q13285); experiment: inverse agonism at SF1 nuclear receptor – cell-based, luminescence, high throughput, counter-screen for LRH-1 inverse agonist project (AID 651614; in the data active = inhibition above about 44%;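 note: cells cotransfected with StAR promoter reporter and SF1 expression vector; 0% = vehicle on cells with receptor and 100% = vehicle on cells lacking receptor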); conditions: cell-based SF1 luciferase reporter, at 3.6 µM, hits give high values
# Sequence of Steroidogenic factor 1 (Homo sapiens) (Q13285 whole entry, looked up, the tested form may be a part): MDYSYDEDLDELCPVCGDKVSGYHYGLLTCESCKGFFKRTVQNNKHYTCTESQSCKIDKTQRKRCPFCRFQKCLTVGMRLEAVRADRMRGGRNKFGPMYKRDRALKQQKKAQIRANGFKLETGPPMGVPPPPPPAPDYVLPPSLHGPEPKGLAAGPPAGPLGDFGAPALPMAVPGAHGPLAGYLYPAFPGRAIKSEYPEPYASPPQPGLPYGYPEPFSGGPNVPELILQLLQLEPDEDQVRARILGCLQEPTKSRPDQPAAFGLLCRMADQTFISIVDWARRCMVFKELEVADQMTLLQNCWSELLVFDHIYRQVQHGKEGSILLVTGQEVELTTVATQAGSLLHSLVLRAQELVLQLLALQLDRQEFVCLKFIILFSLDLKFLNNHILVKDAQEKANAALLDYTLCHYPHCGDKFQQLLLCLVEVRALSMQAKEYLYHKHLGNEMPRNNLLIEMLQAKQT
# [4] = compounds suppressing VP16-driven luciferase signal – cell-based, luminescence, high throughput, counter-screen for LRH-1 inverse agonist project (AID 651615; in the data active = inhibition above about 33%); conditions: Gal4-VP16 luciferase reporter cells, at 3.6 µM, hits give high values
SMILES,inhibition [1],inhibition [2],inhibition [3],inhibition [4]
CCC(=O)Nc1ccc(NC(=O)CSc2nc3cc4c(cc3cc2C)CCC4)cc1,9.63%,56.4% (active),50.7% (active),0.93%
CCCc1cc(=O)oc2c(C)c(OCC(=O)NCCN3CCOCC3)ccc12,6.59%,43.8% (active),46.3% (active),-19.2%
CO/N=C\C(=N\Nc1ccc(OC)cc1)C(=O)c1ccccc1,-11.7%,49.5% (active),36.8%,5.9%
COc1ccc(CCNC(=O)COC(=O)C23CC4CC(CC(Br)(C4)C2)C3)cc1,4.42%,53.8% (active),53.9% (active),4.71%
COc1ccc(-c2cnc3c(NC=O)cc(-c4ccc(S(C)(=O)=O)cc4)cn23)cc1OC,-4.42%,63% (active),58.1% (active),30.2%
COc1cc2c(cc1OC)-c1c(OC)c(OC)cc3ccnc(c13)C2=O,41.2% (active),68.4% (active),59% (active),25.4%
COCc1cc(C)nc(SCC(=O)Nc2cc3c(cc2C#N)OCO3)c1C#N,-4.84%,45.3% (active),47.2% (active),-12.4%
COC(=O)c1cc2occc2n1CC(=O)Nc1ccc(C)cc1C,13.8%,66.8% (active),51.6% (active),1.15%
COCC1CCCN(C(=O)c2cc(COc3ccc4ncccc4c3)on2)C1 (stereo not drawn),30.9% (active),58.5% (active),64.1% (active),47.7% (active)
CC(=O)Nc1ccc(NC(=O)CSc2nnc(NC(=O)C3CC3)s2)cc1,1.23%,49.6% (active),48.2% (active),-1.05%
NC(=O)CC[C@H](NC(=O)c1ccc(F)cc1)C(=O)OCC(=O)Nc1ccc(N2CCOCC2)cc1,0.81%,57.5% (active),47.9% (active),-8.19%
Cc1ccc(-c2csc(NC(=O)C3CCN(S(=O)(=O)c4cccs4)CC3)n2)cc1,15.3%,58.5% (active),55.4% (active),47.9% (active)
Cn1c(SCC(=O)Nc2ccc(N3CCOCC3)cc2)nnc1-c1ccco1,0.8%,56.5% (active),49.4% (active),-17.8%
COc1ccc(OC)c(NS(=O)(=O)c2ccc(SC)cc2)c1,37.9% (active),55% (active),54.2% (active),14.8%
CCOc1ccc(NC(=O)CSc2nc3c(c(=O)n2-c2ccccc2OC)SCC3)cc1,8.34%,63.1% (active),58.7% (active),-10.6%
COc1ccc(CCNC(=O)CSc2nnc(CNc3ccc(Cl)cc3)o2)cc1OC,1.3%,48.7% (active),38.9%,-2.14%
Cc1cc(NC(=O)CSc2nc3c(sc4ccccc43)c(=O)n2CCCN2CCOCC2)n[nH]1,48% (active),70.3% (active),44.2% (active),-8.59%
N#CC1=C(N2CCOCC2)/C(=C\c2ccccc2)CC1,14.8%,51.9% (active),46.6% (active),8.41%
CS(=O)(=O)c1ccc(Cl)c(NC(=O)Nc2ccccc2)c1,-6.75%,25.1%,17.5%,-2.94%
O=[N+]([O-])c1ccc(N2CCCCC2)nc1N1CCCCC1,-13.2%,54.5% (active),51.2% (active),13.4%
O=C(c1ccccc1)N(NC(=O)C(O)(c1ccccc1)c1ccccc1)c1cccc(F)c1,-4.21%,61.5% (active),53% (active),30.2%
COc1cc2c(cc1OC)C(C1C(=O)CC(C)CC1=O)N(C(=O)CCl)CC2 (stereo not drawn),19.1%,54.1% (active),58.5% (active),-19.1%
